High-throughput results as filed in PubChem.
Shn3 inh set2 – reduction of Shn3 3'UTR firefly luciferase signal, primary screen, Schnurri-3 inhibitor project, cell-based, Clone20 osteoblasts, set 2; inhibition, % at 12.5 µM; 360,000 compounds, 0.52% hits; Clone20 osteoblast Shn3 3'UTR firefly luciferase, 24 h;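 active = mean inhibition of at least 75% with every replicate also reaching 75%; inconclusive = mean inhibition at least 75% but some replicate below; inactive = mean inhibition below 75%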
SRC2 inh – inhibition of GAL4-SRC2 driven luciferase reporter, primary screen, SRC2 inhibitor project, cell-based, luminescence | Nuclear receptor coactivator 2 (Homo sapiens), Q15596 | HEK293 GAL4-SRC2 luciferase reporter | inhibition, % at 9 µM | 370,000 compounds, 0.17% hits | AID 651957, 2012;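 active = inhibition above the mean inhibition of all tested compounds plus 3 SD, set per campaign, cut at about 52% in these data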
Target sequence (Q15596 whole entry, looked up, the tested form may be a part): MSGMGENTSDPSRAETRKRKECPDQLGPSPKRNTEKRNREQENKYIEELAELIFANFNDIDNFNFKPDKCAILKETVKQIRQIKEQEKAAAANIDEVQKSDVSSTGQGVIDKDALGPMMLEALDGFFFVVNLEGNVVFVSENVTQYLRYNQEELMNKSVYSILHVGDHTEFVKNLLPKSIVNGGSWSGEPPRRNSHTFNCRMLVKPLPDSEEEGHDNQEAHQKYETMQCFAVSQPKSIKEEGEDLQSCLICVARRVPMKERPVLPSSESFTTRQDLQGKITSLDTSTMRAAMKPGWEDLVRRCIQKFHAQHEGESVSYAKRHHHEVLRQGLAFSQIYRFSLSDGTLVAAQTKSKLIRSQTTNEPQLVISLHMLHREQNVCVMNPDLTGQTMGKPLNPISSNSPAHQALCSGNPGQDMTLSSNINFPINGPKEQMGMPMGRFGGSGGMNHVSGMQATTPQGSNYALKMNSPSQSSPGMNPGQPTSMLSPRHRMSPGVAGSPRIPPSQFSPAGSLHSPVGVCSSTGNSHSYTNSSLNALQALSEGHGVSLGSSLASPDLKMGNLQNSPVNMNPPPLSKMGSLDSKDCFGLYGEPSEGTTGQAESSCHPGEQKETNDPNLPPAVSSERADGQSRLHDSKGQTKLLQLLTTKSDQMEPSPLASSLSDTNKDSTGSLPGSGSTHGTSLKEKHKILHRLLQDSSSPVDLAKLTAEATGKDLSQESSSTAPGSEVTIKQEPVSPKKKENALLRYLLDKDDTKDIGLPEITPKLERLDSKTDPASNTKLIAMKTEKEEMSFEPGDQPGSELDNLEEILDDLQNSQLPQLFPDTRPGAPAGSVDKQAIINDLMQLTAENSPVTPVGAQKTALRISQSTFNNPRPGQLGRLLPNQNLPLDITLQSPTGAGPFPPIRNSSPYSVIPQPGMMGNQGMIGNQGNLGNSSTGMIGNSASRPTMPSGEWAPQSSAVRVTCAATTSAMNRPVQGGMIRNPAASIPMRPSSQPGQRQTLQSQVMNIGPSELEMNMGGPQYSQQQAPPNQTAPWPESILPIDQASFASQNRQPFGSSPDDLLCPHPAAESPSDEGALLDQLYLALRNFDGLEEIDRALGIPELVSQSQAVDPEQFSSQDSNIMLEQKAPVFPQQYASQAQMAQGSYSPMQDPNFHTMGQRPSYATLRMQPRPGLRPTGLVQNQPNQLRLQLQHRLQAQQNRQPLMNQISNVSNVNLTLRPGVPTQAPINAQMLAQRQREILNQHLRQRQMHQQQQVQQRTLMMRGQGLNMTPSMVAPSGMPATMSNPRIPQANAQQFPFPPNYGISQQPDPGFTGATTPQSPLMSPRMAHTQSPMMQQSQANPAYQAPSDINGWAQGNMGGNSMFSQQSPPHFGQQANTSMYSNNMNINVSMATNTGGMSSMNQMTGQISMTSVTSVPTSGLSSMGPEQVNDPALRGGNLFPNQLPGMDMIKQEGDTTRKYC
NCOA1 inh – SRC1 coactivator transcriptional activity inhibitors, primary screen, cell-based, luminescence | Nuclear receptor coactivator 1 (Homo sapiens), Q15788 | HEK293 GAL4-SRC1 luciferase reporter | inhibition, % at 3.6 µM | 360,000 compounds, 0.12% hits | AID 588354, 2011;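 active = inhibition above the campaign mean plus 3 SD, with each screening campaign given its own cutoff, cut at about 60% in these data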
LRH-1 inv ag – LRH-1 (NR5A2) inverse agonists, primary screen, cell-based, luminescence, HEK293T, StAR-luciferase reporter; inhibition, % at 3.6 µM; AID 602396, 2012; 360,000 compounds, 0.13% hits; Nuclear receptor subfamily 5 group A member 2 (Homo sapiens), O00482; LRH-1 transfected, 24 h;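 active = inhibition above the mean inhibition of all tested compounds plus 3 SD, cut at about 73% in these data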
SRC3 inh – SRC3 coactivator transcriptional activity inhibitors, primary screen, cell-based, luminescence | Nuclear receptor coactivator 3 (Homo sapiens), Q9Y6Q9 | HEK293 GAL4-SRC3 luciferase reporter | inhibition, % at 3.6 µM | 360,000 compounds, 0.17% hits;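 active = inhibition above a per-campaign cutoff, the mean of all compounds plus 3 SD, cut at about 60% in these data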;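 also: higher means less SRC3-driven luciferase light from the GAL4 reporter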
Gli-Sufu block – Gli-Sufu pathway antagonists, primary screen, luciferase luminescence, Sufu-KO-LIGHT cells, uHTS; Sufu-KO-LIGHT fibroblasts, Gli luciferase reporter luminescence; AID 588413, 2011; 340,000 compounds, 0.74% hits; inhibition, % at 5 µM;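 active = inhibition above about 55%, limit read from the data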
Gli antag conf – Gli-SUFU pathway antagonists, confirmation, single concentration, luciferase luminescence, Sufu-KO-LIGHT cells; Gli luciferase reporter; 2,500 compounds, 40% hits; shares compounds with Gli-Sufu block; inhibition, % at 5 µM;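 active = mean inhibition at 5 µM reaching about 45%, limit read from the data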
SufuKO cytotox – cytotoxicity in Sufu-KO-LIGHT cells, confirmation, cytotoxicity control for Gli-SUFU antagonist project, cell-based, ATP luminescence, single concentration; 2,500 compounds, 32% hits; shares compounds with Gli-Sufu block; cytotoxicity, % at 5 µM; AID 651994, 2013;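 active = mean cytotoxicity at 5 µM above about 25%, limit read from the data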;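 also: cells exposed to compound overnight for roughly 16 to 18 hours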
Wnt3a counter – Wnt3a reporter signal inhibition, confirmation, counter-screen for Gli-SUFU antagonist project, Wnt-LIGHT cells, luminescence, single concentration; Wnt3a-driven luciferase reporter; inhibition, % at 6.25 µM; 2,500 compounds, 20% hits; shares compounds with Gli-Sufu block;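 active = mean inhibition above about 25%, limit read from the data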
Numbers stand for hits; i = inactive; ? = inconclusive; nt = no result given. Rows were chosen to be rich in hits. Some 1.1% of all compounds tested hit in one or more screens of this group.

SMILES	Shn3 inh set2	SRC2 inh	NCOA1 inh	LRH-1 inv ag	SRC3 inh	Gli-Sufu block	Gli antag conf	SufuKO cytotox	Wnt3a counter
COc1ccc(CN2C[C@]3(C=C(C)Cn4c(=O)n(-c5ccccc5)c(=O)n43)N=C2NC(=O)c2ccccc2)c(OC)c1	nt	i	nt	nt	nt	nt	nt	nt	nt
Cc1cccc(-c2sc(Nc3ccccc3)n[n+]2-c2ccc(F)cc2)c1	i	i	i	i	i	i	nt	nt	nt
Cc1cccc(C(=O)NC2CCN(C(=O)Nc3ccccc3C)CC2)c1	i	i	i	i	i	66.7	i	i	i
CN1CCN(S(=O)(=O)c2ccc3c(c2)OCCO3)CC1	i	i	i	i	i	i	nt	nt	nt
Cc1ccc(N(C)S(=O)(=O)c2cc(-c3cnc(C4CC4)o3)ccc2C)cc1	i	i	i	i	i	i	nt	nt	nt
COCCC1CCCCN1C(=O)c1cc(COc2ccc(-n3cncn3)cc2)on1 (stereo unspecified)	i	i	i	i	i	58	68	i	40
COC(=O)c1cc(C(=O)N2CCN(c3ccccc3OC)CC2)cc([N+](=O)[O-])c1	i	i	i	i	i	i	i	50	i
Cc1cccc(N/C(N)=N/c2nc(C(F)(F)F)cc(C(F)(F)F)n2)c1	i	i	i	i	i	i	nt	nt	nt
CC(C)c1nnc(NC(=O)CC(=O)Nc2ccccc2C(=O)O)s1	i	i	i	i	i	i	i	i	48
COc1cccc(-c2ccc(SCC(=O)c3ccccc3)nn2)c1	i	i	i	i	i	55	i	i	i
COC(=O)[C@]12C[C@H](CC(=O)N3CCCCC3)C(=O)N(Cc3ccc4c(c3)OCO4)C1=C[C@H](C(C)C)O[C@@H]2C1CC1	nt	i	nt	nt	nt	nt	nt	nt	nt
CCCCN1CCN(C(=O)C2CCCN(C(=O)c3ccc4c(c3)NC(=O)CS4)C2)CC1 (stereo unspecified)	nt	i	nt	nt	nt	nt	nt	nt	nt
O=C(Nc1ccc(C(=O)NC2CCCCC2)cc1)c1cccnc1	i	i	i	i	i	55.0	i	i	i
CCN(C1CCCCC1)S(=O)(=O)c1ccc(S(=O)(=O)NCCc2ccncc2)cc1	i	i	i	i	i	i	nt	nt	nt
CCCC(=O)N1CCC[C@]2(CC[C@@H](CCC(=O)OCC)O2)C1	nt	i	nt	nt	nt	nt	nt	nt	nt
COc1ccccc1N=C(C)C1=C(O)CC(c2ccccc2)CC1=O (stereo unspecified)	i	i	i	i	i	56	54	63	i
C(=N/N1CCN(c2ccccc2)CC1)/c1ccco1	nt	i	nt	nt	nt	nt	nt	nt	nt
COc1ccc(CN2CCC(C(=O)Nc3ccc(Oc4cccnc4)cc3)CC2)c(C)c1C	86.3	i	i	i	i	59.6	i	i	i
CCOC(=O)N1CCN(C(=O)CS(=O)(=O)Cc2nc(-c3ccccc3F)oc2C)CC1	?	i	i	i	i	57	i	28	i
COc1ccc(C2CC(c3ccccc3)=NN2S(=O)(=O)c2ccc(C)cc2)c(OC)c1 (stereo unspecified)	i	i	i	i	i	i	i	37.4	i
Cc1ccc2c(c1)N(CCC(=O)NCc1ccccn1)C(=O)CO2	i	i	i	i	i	i	i	i	i
CCc1ccccc1NC(=S)N=Nc1c(O)n(C)c2ccc(S(=O)(=O)N3CCOCC3)cc12	i	i	i	i	i	66	48	i	i
CCCOc1ccccc1C1CC(=O)Nc2cc3c(cc21)OCCO3 (stereo unspecified)	87.3	nt	i	i	i	65.9	65.3	59.9	i
Cc1ccccc1OCCn1cc(C(=S)N2CCCC2)c2ccccc21	i	i	i	i	i	i	nt	nt	nt
COc1cc(C2CC(=O)Oc3cc4c(cc32)OCO4)cc(OC)c1OC (stereo unspecified)	i	i	i	i	i	i	nt	nt	nt
SMILES	Shn3 inh set2	SRC2 inh	NCOA1 inh	LRH-1 inv ag	SRC3 inh	Gli-Sufu block	Gli antag conf	SufuKO cytotox	Wnt3a counter
Cc1ccc(C#N)c(SCc2nnc(-c3ccc(Cl)cc3)o2)n1	i	54	69	i	75	75	88	60	99
CC(C)=CCC[C@@]1(C(=O)O)[C@H]2CC=C(CO)[C@@H]1CC/C(C)=C/CC/C(C)=C/C2	nt	i	nt	nt	nt	nt	nt	nt	nt
O=S(=O)(NCc1ccncc1)c1ccc(Br)s1	i	i	i	i	i	70	64	44	46
COc1ccc(NC(=O)COCC(=O)Nc2ccc(C)cc2)cc1	i	i	i	i	i	i	i	i	i
CCN1CCCCC(NC(=O)c2ccccc2)C1=O (stereo unspecified)	nt	i	nt	nt	nt	nt	nt	nt	nt
CC(C)(C)c1ccc(-n2ncc3c2CCCC3NC(=O)C2(C(N)=O)CC2)cc1 (stereo unspecified)	i	i	i	i	i	76	65	30	i
Cc1ccc(C#N)c(SCc2cc3c(cc2Cl)OCO3)n1	i	i	i	i	i	i	nt	nt	nt
COc1ccc(OCC(=O)Nc2ccc3c(c2)nc(CCN2CCN(C)CC2)n3C)cc1	i	i	i	i	i	i	i	i	i
Brc1ccc(-c2csc(N3CCCCCC3)n2)cc1	i	i	i	i	i	i	59	i	27
CCCOc1nc2c(c(=O)n(C)c(=O)n2C)n1Cc1cccc2ccccc12	i	i	i	i	i	57	58	40	i
Cc1ccc(C(=O)N2CCN(c3ncc(C(F)(F)F)cc3Cl)CC2)s1	i	i	i	i	i	58	i	i	i
O=S1(=O)C=CCN1Cc1cn(Cc2cccc(Cl)c2)nn1	nt	i	nt	nt	nt	nt	nt	nt	nt
Cc1cc(C#N)c(C)c(SCc2[nH]nc3c2C(c2ccccc2)C(C#N)=C(N)O3)n1 (stereo unspecified)	i	i	i	i	i	57.8	i	i	i
Cc1cc2cc(CCNC(=O)c3ccc(Br)o3)c(=O)[nH]c2cc1C	i	i	i	i	i	96	i	i	29
CN(C)c1ccc(C(=O)NC2CCCCN(Cc3ccc(Cl)cc3)C2=O)cc1 (stereo unspecified)	nt	i	nt	nt	nt	nt	nt	nt	nt
O=C(Nc1ccccc1Oc1ccccc1)NC1CCCCN(Cc2ccc(Cl)cc2)C1=O (stereo unspecified)	nt	i	nt	nt	nt	nt	nt	nt	nt
O=S(=O)(c1ccc(F)cc1)N1CCCC(CO)C1 (stereo unspecified)	i	i	i	i	i	i	i	i	i
Cc1cc(C(=O)COc2cc(F)ccc2[N+](=O)[O-])c(C)n1C1CC1	i	i	i	i	i	i	nt	nt	nt
